Most compounds without a hit are left out; they make up all but 15% or so of the library.
SARS PLpro yeast – qHTS of Yeast-based Assay for SARS-CoV PLP; S. cerevisiae expressing SARS-CoV PLpro, growth rescue; Potency, µM (top dose mostly 32.9 µM), most hits filed as activators; hit rate 0.19% among 330,000; AID 485353, 2010; calls by dose curve; note: nearly all actives have a fitted effect of over 55% in size
Sm TGR block – qHTS Assay for the Inhibitors of Schistosoma Mansoni Peroxiredoxins. Schistosoma mansoni thioredoxin glutathione reductase (TGR), Q962Y6. purified TGR, DTNB reduction, TNB absorbance 405 nm. Potency, µM (highest dose often 114 µM), most hits filed as inhibitors. hit rate 3% among 360,000. AID 485364, 2010; note: nearly all actives have a fitted effect of over 60% in size
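Kinetic colorimetric format: TGR-catalysed, NADPH-driven DTNB reduction monitored via TNB absorbance. Enzyme dispensed at 20 nM; compound exposure 15 min at room temperature before reaction start.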
HCMV antiviral – qHTS Assay for inhibitors of the human cytomegalovirus (HCMV) | hit rate 4.5% among 410,000 | activity change, negative = inhibition, % at 57.5 µM | HFF cells, HCMV-luciferase reporter, 72 h; active compounds read low; in the data active = activity change below about -60%; inconclusive = no clear call, values can overlap the other calls; inactive = above about -39%
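Cell-based, HFFs, 1000 cells/well, 16 h 37C; cpds in DMSO + HCMV-luc, MOI 1 PFU/cell; 72 h 37C; OneGlo luminescence after 5 min RT; norm. to buffer vs Salinomycin 10uM.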
HCV inhibitor – qHTS Assay for Inhibitors of Hepatitis C Virus (HCV); Potency, µM (series often up to 41.8 µM), hits mostly inhibitors; Huh7.5.1 HCVcc-Cre infection, luciferase reporter, 44 h; hit rate 3.4% among 340,000
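Infectious HCVcc-Cre (~0.5 moi) was added to cells just after compound, with cells seeded 4 h earlier at 1,000 per well. Luciferase activity after 44 h culture reported infection; substrate was incubated 15 min at room temperature before reading.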
Pf growth 96h – Primary qHTS for delayed death inhibitors of the malarial parasite plastid, 96 hour incubation; P. falciparum luciferase reporter growth, 96 h; Potency, µM (titrated, usually from 28.7 µM), hits mostly inhibitors; hit rate 6.9% among 320,000
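Compounds incubated with erythrocytes infected by luciferase-expressing P. falciparum (2% hematocrit, 0.05% parasitemia final) for 96 hours, 37 C in 5% CO2. Growth inhibition scored as decreased luciferase luminescence.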
Pf growth 48h – Primary qHTS for delayed death inhibitors of the malarial parasite plastid, 48 hour incubation | P. falciparum luciferase growth in erythrocytes, 48 h | Potency, µM (series often up to 28.7 µM), usual class: inhibitors | hit rate 5.9% among 310,000
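A one-generation exposure of luciferase-tagged malaria parasites in RPMI 1640/Albumax erythrocyte culture, 37 C and 5% CO2. Inhibition is inferred from decreased luminescence after adding detection reagent.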
Numbers stand for hits; i = inactive; ? = inconclusive; nt = no result shown; ! = repeats disagree; [ ] = dose if it differs, or a comment. Unless noted, calls come from the whole dose curve; as a rule, active = well fitted curve in the direction sought with a large enough effect; inconclusive = small, poorly fitted or top-dose-only effect, or another doubt; inactive = no such curve, though single readings can be large; an effect the other way counts as inactive or inconclusive.

SMILES | SARS PLpro yeast | Sm TGR block | HCMV antiviral | HCV inhibitor | Pf growth 96h | Pf growth 48h
CCOc1ccccc1C1C2C(=O)N(c3ccccc3)C(=O)C2ON1c1ccccc1 (stereo unspecified) | i | i | i | i | i[5.75 µM] | i
Cc1cc2nc(CCN(Cc3cccnc3)C(=S)Nc3ccc(F)cc3)[nH]c2cc1C | i | i | i | i | ? | ?
CC(=O)N1c2ccc(S(=O)(=O)NCC3CCC(C(=O)N4CC(C)CC(C)C4)CC3)cc2CC1C (stereo unspecified) | ? | i | i | 14µM | ? | ?
Cc1cccc(-n2ncc3c(N(C)C4CCCCC4)ncnc32)c1 | i | i | -78 | i | i | i
CCC(C)(C)N(C(=O)CCC(=O)Nc1cc(C)on1)C(C(=O)NC(C)(C)C)c1ccc(OC)cc1 (stereo unspecified) | i | i | i | i | i | ?
Cc1cc(C)c(C(=O)NC2CCCc3c2cnn3-c2ccc(C)c(C)c2)c(=O)[nH]1 (stereo unspecified) | i | i | i | i | i | i
CCc1ccc2c(c1)CCCN2C(=O)c1ccccc1C(=O)O | i | i | i | 10µM | nt | ?
CCN1C(=NCCc2ccccn2)N[C@@H](c2cccc(F)c2)C(C(=O)OC)=C1C | i | i | i | i | ? | i
COc1ccc(-c2noc(CCC(=O)NCCc3ccccc3)n2)cc1 | i | i | i | i | i | i[0.00184 µM]
COc1ccccc1Nc1nn2c(=O)c3ccc(C(=O)NCc4cccs4)cc3nc2s1 | nt | i | -97 | nt | nt | nt
C=CCN1c2ccccc2[C@]23C[C@@H](C(=O)OC)N(C(=O)CC(C)C)C2=NC(C(=O)OC)=C(C(=O)OC)[C@H]13 | i | i | i | 7.9µM | ? | ?
Cc1cc(=O)oc2cc(OCCCC[n+]3ccccc3)ccc12 | i | i | i | i | ? | 5.2µM
Cc1cccc(NC(=O)C2CCN(C(=O)c3ccccc3C)CC2)n1 | i | i | ? | i | i | i
Cc1ccc(-n2ncc3c2CCCC3NC(=O)c2ccoc2)cc1C (stereo unspecified) | i | i | ? | ? | ? | ?
COC(=O)c1ccc(NC(=O)CC2C(=O)N(c3ccc(Cl)cc3)C(=O)N2Cc2cccs2)cc1 (stereo unspecified) | nt | i | i | nt | nt | nt
CCN(CC(=O)Nc1cccc(OC)c1)c1ncnc2sc(C)c(C)c12 | i | i | -74 | ? | i | i
C=CCn1c(SCC(=O)N2N=C(c3ccco3)CC2c2ccco2)nnc1-c1ccncc1 (stereo unspecified) | i | i | i | i | ? | i
C(=N\Nc1nc2ccccc2[nH]1)/c1ccc2c(c1)OCO2 | i | i | i | i | ? | 0.47µM
COc1ccc(NC(=S)N2CCC(N(C)CC3CCCO3)CC2)cc1Cl (stereo unspecified) | i | i | i | i | 6.57µM | i
Nc1nonc1C(=O)N/N=C/c1ccc(-c2ccc(Cl)c(C(=O)O)c2)o1 | i | i | -73 | i | ? | i
CCOc1cc(C2CC(=O)c3c(ccc4ccccc34)N2)ccc1O (stereo unspecified) | i | i | i | i | 1µM | i
Cc1ccc(NC(=O)c2ccc(-n3cncn3)c([N+](=O)[O-])c2)cc1 | i | i | i | ? | ? | ?
COc1ccc(OC)c(CCNC(=O)Cn2nc(C)c3c(C)n(-c4ccc(C)cc4)nc3c2=O)c1 | i | i | -92 | 1.1µM | ? | i
S=C(Nc1ccc(Br)cc1)NC1CCCC1 | ? | i | -65 | i | i | ?
COc1ccc(OC)c(CCNC(=O)c2c3c(nc4ccccc24)C(=O)N(C2CCCCC2)C3)c1 | nt | i | i | nt | nt | nt
SMILES | SARS PLpro yeast | Sm TGR block | HCMV antiviral | HCV inhibitor | Pf growth 96h | Pf growth 48h
Cc1onc(-c2ccccc2)c1C(=O)OCC(=O)NC(C)c1ccc(Cl)cc1 (stereo unspecified) | i | i | i | ? | ? | 15µM
CCOC(=O)c1c(NC(C)=O)sc2c(OCC(O)CNC(C)(C)C)c(Br)ccc12 (stereo unspecified) | i | i | -85 | 4.5µM | i | i
COc1ccc(CCNC(=O)C(=O)NCC2OCCN2S(=O)(=O)c2ccc(Cl)cc2)cc1 (stereo unspecified) | i | i | i | 11µM | i | i
O=C(CCCN1Cc2ccccc2C1)c1ccc(F)cc1 | i | i | i | i | 5.2µM | i
CC(C)(C)n1nnnc1C(C1CC1)N1CCC(n2c(=O)[nH]c3ccccc32)CC1 (stereo unspecified) | nt | nt | i | nt | nt | nt
CC1(C)Oc2ccc(C(=O)NC3CCCCC3)cc2N(CC#N)C1=O | i | i | i | i | ? | ?
CCCCCNc1nc(NCCCO)c(C#N)c2c1CN(C)CC2 | i | i | i | ? | 11.7µM | nt
CCN1C(=O)[C@@H]2[C@@H](c3ccc(SC4CCCCC4)cc3)N3CCCC[C@@]3(C(=O)OC)[C@@H]2C1=O | i | ? | i | i | 12µM | ?
O=C(NCc1ccco1)c1ccc(CNc2c(N3CCCCC3)c(=O)c2=O)cc1 | i | i | i | i | 10.4µM | i
CC(C)(C)OC(=O)C(C)(C)Sc1nnc(N)s1 | i | i | i | i | i | ?
Cc1c(F)cccc1NS(=O)(=O)c1ccc2c(c1)c(=O)n(C)c(=O)n2C | i | i | ? | i | ? | i
COc1ccc(NC(=O)CSc2nnc(COc3ccccc3)n2Cc2ccco2)cc1OC | i | i | i | ? | i | ?
COc1ccc2[nH]c(=O)c(CN(CCO)C(=O)c3cccs3)cc2c1 | i | i | i | i | i | i
CC1(C)CC(=O)C(=CN2CCOCC2)C(=O)C1 | i | 7.1µM | i | i | ? | i
CCN1c2ccccc2-c2nc3ccccc3n2C1c1ccco1 (stereo unspecified) | i | i | i | i | 4.65µM | 11.7µM
COC(=O)C1=C(C)N(Cc2ccccc2)C(=NCc2cccc(C(F)(F)F)c2)N[C@H]1c1cccc(C(F)(F)F)c1 | i | i | nt | i[8.37 µM] | i | ?
CCCCCCNC(=O)CCCCCNS(=O)(=O)c1ccc(Br)cc1 | i | i | i | i | i | ?
Cc1cccc(COc2coc(CN3CCN(C(=O)c4ccco4)CC3)cc2=O)c1 | i | i | i | i | 12µM | ?
C/C=C/C=C/C(=O)N1CC[C@]23c4ccccc4N[C@H]4N(C)c5cccc6c5[C@]42CCN([C@H]6C2OC2(C)C)[C@H]13 (stereo partly specified) | i | ? | i | ? | i | 12µM
COC(=O)c1cn(-c2ccccc2)nc1-c1ccc(OC)cc1 | i | i | i | 13µM | i | i
Cc1no[n+]([O-])c1COc1ccccc1/C=N/n1nnnc1N | i | i | -75 | ? | ? | i
Cn1cccc1C(=O)NCc1ccc(S(N)(=O)=O)cc1 | i | i | i | i | i | i

Bioassay records: PubChem BioAssay, National Center for Advancing Translational Sciences (NCATS)
